In PubChem BioAssay (EPA / NIEHS):
Active and inactive are the calls of the source. The calls were made as follows: active = hit-call score of the fitted dose curve at least 0.9, where 1 is the maximum; inactive = score below 0.9.

Experiments:
[1] = ATG_GRE_CIS: Attagene CIS-FACTORIAL HepG2 Assay for human Glucocorticoid Response Elements (GRE) (AID 2282947); conditions: HepG2 GRE cis-reporter, Attagene multiplex mRNA; actives raise or lower the signal
Summary of the method: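 Following 24 h chemical exposure of transiently transfected HepG2 cells, total RNA was reverse-transcribed and reporter cDNA amplified, fluorescently labelled and sized by capillary electrophoresis. Signal gain or loss was fitted relative to DMSO vehicle.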

[2] = ATG_ISRE_CIS: Attagene CIS-FACTORIAL HepG2 Assay for human Interferon Regulatory Factor 1 (IRF1) binding to an Interferon-Stimulated Response Element (ISRE) (AID 2282948); conditions: HepG2 ISRE cis-reporter (Attagene), mRNA transcription readout; actives raise or lower the signal
Summary of the method: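 Quantitation relies on labelled RT-PCR fragments separated by capillary electrophoresis. Human HepG2 cells bearing cis-promoter reporter constructs were treated 24 h; DMSO served as baseline for bidirectional fitting.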

[3] = ATG_M_32_CIS: Attagene CIS-FACTORIAL HepG2 Assay for M32 Transcription Factor (Internal Marker) (AID 2282949); conditions: HepG2 Attagene cis-factorial M32 reporter, mRNA; actives raise or lower the signal;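 also: background control marker of the multiplexed CIS panel rather than a real target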
Summary of the method: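 HepG2 cells transiently transfected with multiplexed cis-regulated reporter units, dosed 24 h. Reporter mRNA quantified by RT-PCR, 6-FAM labelling, HpaI digestion and capillary electrophoresis; bidirectional fit vs DMSO.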

[4] = ATG_M_06_CIS: Attagene CIS-FACTORIAL HepG2 Assay for M06 Transcription Factor (Internal Marker) (AID 2282950); conditions: HepG2 Attagene CIS-FACTORIAL M06 internal marker reporter; actives raise or lower the signal
Summary of the method: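 HepG2 cells transiently transfected with cis-regulated multiple reporter transcription units were exposed to chemical for 24 h; reporter mRNA was quantified by RT-PCR, 6-FAM primer labelling, HpaI digestion and capillary electrophoresis, fitted bidirectionally against DMSO.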

[5] = molecular target: Hepatocyte nuclear factor 6 (Homo sapiens) (UniProt Q9UBC0); experiment: ATG_HNF6_CIS: Attagene CIS-FACTORIAL HepG2 Assay for human Hepatocyte Nuclear Factor 6 (HNF6) (AID 2282952); conditions: HepG2 Attagene cis-factorial HNF6 reporter transcription; actives raise or lower the signal
Sequence of Hepatocyte nuclear factor 6 (Homo sapiens) (Q9UBC0 whole entry, looked up): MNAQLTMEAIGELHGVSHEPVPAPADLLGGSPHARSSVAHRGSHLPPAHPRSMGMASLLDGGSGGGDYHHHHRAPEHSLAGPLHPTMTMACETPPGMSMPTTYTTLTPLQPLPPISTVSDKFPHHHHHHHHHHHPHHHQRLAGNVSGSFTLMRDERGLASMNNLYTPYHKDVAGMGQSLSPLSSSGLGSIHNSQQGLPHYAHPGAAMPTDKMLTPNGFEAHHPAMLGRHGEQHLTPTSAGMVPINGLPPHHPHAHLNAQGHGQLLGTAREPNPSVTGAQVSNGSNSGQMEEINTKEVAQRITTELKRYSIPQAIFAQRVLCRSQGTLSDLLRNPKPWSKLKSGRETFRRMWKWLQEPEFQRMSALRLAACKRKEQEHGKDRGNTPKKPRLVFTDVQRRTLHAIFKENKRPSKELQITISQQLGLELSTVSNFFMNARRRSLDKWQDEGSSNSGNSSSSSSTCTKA
Summary of the method: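 HepG2, transient MRTU transfection (cis promoters); 24 h chemical exposure; total RNA → oligo(dT) RT → PCR → 6-FAM labelling → HpaI cut → CE; bidirectional fit vs DMSO.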

[6] = molecular target: Heat shock factor protein 1 (Homo sapiens) (UniProt Q00613); experiment: ATG_HSE_CIS: Attagene CIS-FACTORIAL HepG2 Assay for human Heat Shock Transcription Factor 1 (HSE) (AID 2282953); conditions: HepG2 HSE cis-reporter, Attagene RNA transcription; actives raise or lower the signal
Sequence of Heat shock factor protein 1 (Homo sapiens) (Q00613 whole entry, looked up): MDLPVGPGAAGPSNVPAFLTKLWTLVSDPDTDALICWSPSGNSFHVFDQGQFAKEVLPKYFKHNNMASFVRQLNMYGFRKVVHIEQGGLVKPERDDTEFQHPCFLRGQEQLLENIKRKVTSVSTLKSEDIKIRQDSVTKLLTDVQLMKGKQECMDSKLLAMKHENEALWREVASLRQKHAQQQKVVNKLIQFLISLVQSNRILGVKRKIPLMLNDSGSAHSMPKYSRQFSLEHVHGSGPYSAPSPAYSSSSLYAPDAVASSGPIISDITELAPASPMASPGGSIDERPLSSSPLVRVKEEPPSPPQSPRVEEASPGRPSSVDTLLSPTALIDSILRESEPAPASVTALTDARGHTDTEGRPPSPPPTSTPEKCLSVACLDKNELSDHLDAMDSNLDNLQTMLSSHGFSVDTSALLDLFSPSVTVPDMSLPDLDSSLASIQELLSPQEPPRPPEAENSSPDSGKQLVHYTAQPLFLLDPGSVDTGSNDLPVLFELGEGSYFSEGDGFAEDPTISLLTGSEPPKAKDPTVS
Summary of the method: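 HepG2 cells transiently transfected with multiple reporter transcription units under cis-regulatory promoter control, measuring endogenous transcription factor activity. After 24 h chemical exposure, reporter mRNA quantified by RT-PCR, fluorescent labelling, HpaI digestion and capillary electrophoresis; bidirectional fit versus DMSO.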

[7] = ATG_MRE_CIS: Attagene CIS-FACTORIAL HepG2 Assay for human Metal Responsive Element (MRE) (AID 2282954); conditions: HepG2 MRE cis-reporter transcription, Attagene multiplex; actives raise or lower the signal
Summary of the method: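 Step one: transfect HepG2 with cis-regulated reporter units. Step two: dose 24 h. Step three: isolate RNA, RT-PCR, 6-FAM label, HpaI digest, capillary electrophoresis. Fit bidirectionally to DMSO.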

[8] = ATG_PBREM_CIS: Attagene CIS-FACTORIAL HepG2 Assay for human Phenobarbital-responsive Enhancer Module (PBREM) (AID 2282955); conditions: HepG2 PBREM cis-reporter, Attagene multiplexed transcription; actives raise or lower the signal
Summary of the method: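 Cells were transfected with cis-element reporter units and treated for 24 h, after which RNA was extracted and reporter transcripts measured by RT-PCR and capillary electrophoresis.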

[9] = molecular target: Paired box protein Pax-6 (Homo sapiens) (UniProt P26367); experiment: ATG_Pax6_CIS: Attagene CIS-FACTORIAL HepG2 Assay for human Paired Box 6 (PAX6) (AID 2282956); conditions: HepG2 CIS-FACTORIAL PAX6 reporter transcription, RNA readout; actives raise or lower the signal
Sequence of Paired box protein Pax-6 (Homo sapiens) (P26367 whole entry, looked up): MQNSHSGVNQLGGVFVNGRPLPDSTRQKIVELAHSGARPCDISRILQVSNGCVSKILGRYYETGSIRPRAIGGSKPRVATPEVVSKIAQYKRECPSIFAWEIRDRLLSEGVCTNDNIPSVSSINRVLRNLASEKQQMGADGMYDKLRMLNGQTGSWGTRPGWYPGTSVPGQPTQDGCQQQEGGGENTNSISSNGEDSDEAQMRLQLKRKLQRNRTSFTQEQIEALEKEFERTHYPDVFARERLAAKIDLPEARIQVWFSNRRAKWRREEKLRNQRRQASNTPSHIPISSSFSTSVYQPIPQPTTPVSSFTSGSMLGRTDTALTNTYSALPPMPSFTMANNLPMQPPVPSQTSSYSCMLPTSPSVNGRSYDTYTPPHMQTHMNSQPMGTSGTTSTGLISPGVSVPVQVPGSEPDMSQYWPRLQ
Summary of the method: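 After twenty-four hours of chemical exposure, transfected HepG2 cells are harvested for RNA. Cis-promoter reporter transcripts are amplified, fluorescently labelled and sized by capillary electrophoresis, with gain and loss of signal scored against DMSO.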

[10] = ATG_PPRE_CIS: Attagene CIS-FACTORIAL HepG2 Assay for human Peroxisome Proliferator-activated Response Element (PPRE) (AID 2282958); conditions: HepG2 PPRE cis-element reporter, Attagene transcription factor profiling; actives raise or lower the signal
Summary of the method: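 In this cell-based multiplex, a PPRE cis element drives a reporter sequence in transiently transfected HepG2 cells. Following 24 h treatment, labeled cDNA amplicons are sized and quantified by capillary electrophoresis, with DMSO defining baseline.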

[11] = ATG_RORE_CIS: Attagene CIS-FACTORIAL HepG2 Assay for human RAR-related Orphan Receptor Element (RORE) (AID 2282959); conditions: HepG2 Attagene cis-factorial RORE reporter, mRNA; actives raise or lower the signal
Summary of the method: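 Endogenous factor activity at a cis response element is read as reporter transcript levels in HepG2 cells, 24 h post-dose. Transcripts are quantified by RT-PCR with capillary electrophoresis, and data fitted in both directions against DMSO.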

[12] = ATG_Sox_CIS: Attagene CIS-FACTORIAL HepG2 Assay for human SRY-box transcription factor (SOX) (AID 2282960); conditions: HepG2 Attagene cis-factorial SOX reporter, mRNA; actives raise or lower the signal
Summary of the method: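 Measures mRNA induction of a SOX1-associated reporter in HepG2 after 24 h dosing. Fluorescently labelled RT-PCR fragments are separated by capillary electrophoresis, and gain or loss relative to DMSO control is fitted.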

[13] = molecular target: Transcription factor Sp1 (Homo sapiens) (UniProt P08047); experiment: ATG_Sp1_CIS: Attagene CIS-FACTORIAL HepG2 Assay for human Specificity Protein 1 (Sp1) (AID 2282961); conditions: HepG2 Sp1 cis-reporter transcription, actives raise or lower the signal
Sequence of Transcription factor Sp1 (Homo sapiens) (P08047 whole entry, looked up): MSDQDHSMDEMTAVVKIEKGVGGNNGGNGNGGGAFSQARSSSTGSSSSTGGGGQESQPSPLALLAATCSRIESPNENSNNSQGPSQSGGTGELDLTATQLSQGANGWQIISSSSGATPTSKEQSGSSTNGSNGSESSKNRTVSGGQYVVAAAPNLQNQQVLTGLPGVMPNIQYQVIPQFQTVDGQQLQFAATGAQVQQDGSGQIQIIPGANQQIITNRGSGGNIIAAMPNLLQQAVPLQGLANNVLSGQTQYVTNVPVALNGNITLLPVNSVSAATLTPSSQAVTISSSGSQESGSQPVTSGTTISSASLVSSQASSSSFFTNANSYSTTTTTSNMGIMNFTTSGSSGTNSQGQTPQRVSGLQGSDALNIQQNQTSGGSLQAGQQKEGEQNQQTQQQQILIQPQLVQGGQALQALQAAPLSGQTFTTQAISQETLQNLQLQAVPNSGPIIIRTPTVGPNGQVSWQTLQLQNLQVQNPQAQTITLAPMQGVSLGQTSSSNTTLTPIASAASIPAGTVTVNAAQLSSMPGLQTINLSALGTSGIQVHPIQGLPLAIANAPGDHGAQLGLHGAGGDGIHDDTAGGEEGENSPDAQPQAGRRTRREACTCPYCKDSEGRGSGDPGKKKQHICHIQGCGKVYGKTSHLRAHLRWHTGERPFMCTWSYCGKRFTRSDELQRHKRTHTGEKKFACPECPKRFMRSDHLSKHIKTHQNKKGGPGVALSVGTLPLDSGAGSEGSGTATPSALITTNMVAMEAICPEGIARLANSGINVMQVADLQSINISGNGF
Summary of the method: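 Cells: HepG2, transiently transfected with cis-regulated multiplexed reporters. Exposure: 24 h. Detection: reporter transcripts amplified, fluorescently labeled, restriction-digested and sized by capillary electrophoresis. Analysis: bidirectional fit relative to DMSO.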

[14] = molecular target: Signal transducer and activator of transcription 3 (Homo sapiens) (UniProt P40763); experiment: ATG_STAT3_CIS: Attagene CIS-FACTORIAL HepG2 Assay for human Signal Transducer and Activator of Transcription 3 (STAT3) (AID 2282963); conditions: HepG2, Attagene cis-factorial STAT3 reporter transcription; actives raise or lower the signal
Sequence of Signal transducer and activator of transcription 3 (Homo sapiens) (P40763 whole entry, looked up): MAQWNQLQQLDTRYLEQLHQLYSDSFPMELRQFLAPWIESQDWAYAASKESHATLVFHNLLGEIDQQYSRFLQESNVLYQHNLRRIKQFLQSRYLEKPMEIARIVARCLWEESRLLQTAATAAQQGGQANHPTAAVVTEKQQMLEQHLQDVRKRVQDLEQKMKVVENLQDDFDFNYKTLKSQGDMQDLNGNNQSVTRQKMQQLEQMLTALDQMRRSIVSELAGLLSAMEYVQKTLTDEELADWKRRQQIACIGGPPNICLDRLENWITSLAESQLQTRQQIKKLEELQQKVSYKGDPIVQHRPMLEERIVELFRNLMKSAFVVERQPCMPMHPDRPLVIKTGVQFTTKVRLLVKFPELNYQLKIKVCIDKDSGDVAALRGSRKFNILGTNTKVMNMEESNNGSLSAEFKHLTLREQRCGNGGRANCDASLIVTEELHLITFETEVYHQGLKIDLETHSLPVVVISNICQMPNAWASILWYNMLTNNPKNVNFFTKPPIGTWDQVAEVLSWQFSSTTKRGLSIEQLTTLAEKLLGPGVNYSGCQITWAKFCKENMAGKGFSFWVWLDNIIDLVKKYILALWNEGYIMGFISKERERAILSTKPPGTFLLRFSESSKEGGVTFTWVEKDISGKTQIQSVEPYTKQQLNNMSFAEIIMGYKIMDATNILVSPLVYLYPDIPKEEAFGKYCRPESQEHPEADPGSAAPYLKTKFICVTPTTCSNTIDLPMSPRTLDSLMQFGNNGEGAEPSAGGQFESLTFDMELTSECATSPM
Summary of the method: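 Transcript-level reporter assay. HepG2 transient MRTU transfection, 24 h exposure, fluorescence detection after RT-PCR and CE; DMSO baseline.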

[15] = ATG_TA_CIS: Attagene CIS-FACTORIAL HepG2 Assay for human TA Basal Promoter (AID 2282964); conditions: HepG2 Attagene CIS-factorial TA basal promoter reporter; actives raise or lower the signal
Summary of the method: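 HepG2 cells transiently transfected with multiplexed cis-promoter reporter units, dosed 24 h. Reporter mRNA measured by RT-PCR, 6-FAM labelling, HpaI digestion and capillary electrophoresis; bidirectional fit versus DMSO baseline, serving as background control.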

[16] = ATG_TCF_b_cat_CIS: Attagene CIS-FACTORIAL HepG2 Assay for human T-Cell-Factor with beta-catenin (TCF/b-cat) (AID 2282965); conditions: HepG2 TCF/beta-catenin cis-reporter transcription, actives raise or lower the signal
Summary of the method: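 Using capillary electrophoresis as the read-out, labelled reporter cDNA fragments from transiently transfected HepG2 were sized and quantified. Exposure lasted 24 hours; activity in either direction was referenced to DMSO.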

[17] = molecular target: Hypoxia-inducible factor 1-alpha (Homo sapiens) (UniProt Q16665); experiment: ATG_HIF1a_CIS: Attagene CIS-FACTORIAL HepG2 Assay for human Hypoxia Inducible Factor 1 (HIF1A) (AID 2282951); conditions: HepG2 Attagene cis-factorial HIF1a reporter transcription; actives raise or lower the signal
Sequence of Hypoxia-inducible factor 1-alpha (Homo sapiens) (Q16665 whole entry, looked up): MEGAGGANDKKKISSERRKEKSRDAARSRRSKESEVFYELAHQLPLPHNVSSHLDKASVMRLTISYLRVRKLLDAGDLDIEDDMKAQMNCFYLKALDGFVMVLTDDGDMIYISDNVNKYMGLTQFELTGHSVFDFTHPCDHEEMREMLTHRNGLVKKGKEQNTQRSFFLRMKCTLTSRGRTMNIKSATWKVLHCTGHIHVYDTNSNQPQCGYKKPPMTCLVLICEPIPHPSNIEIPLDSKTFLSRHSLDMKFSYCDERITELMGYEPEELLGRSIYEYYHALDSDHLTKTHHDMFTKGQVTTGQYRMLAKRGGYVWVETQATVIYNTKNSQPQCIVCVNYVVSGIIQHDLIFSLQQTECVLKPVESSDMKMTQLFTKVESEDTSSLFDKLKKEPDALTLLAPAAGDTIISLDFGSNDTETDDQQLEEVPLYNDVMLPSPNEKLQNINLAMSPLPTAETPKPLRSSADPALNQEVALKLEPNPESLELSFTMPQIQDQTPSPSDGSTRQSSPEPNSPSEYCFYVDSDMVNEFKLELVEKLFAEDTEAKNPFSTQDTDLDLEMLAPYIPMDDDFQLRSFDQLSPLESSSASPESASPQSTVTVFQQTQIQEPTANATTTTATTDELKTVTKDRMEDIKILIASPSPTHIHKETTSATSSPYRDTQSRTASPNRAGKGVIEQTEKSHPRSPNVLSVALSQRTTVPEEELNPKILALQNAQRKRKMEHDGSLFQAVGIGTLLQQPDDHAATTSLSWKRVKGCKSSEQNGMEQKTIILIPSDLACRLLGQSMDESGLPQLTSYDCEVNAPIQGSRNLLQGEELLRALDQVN
Summary of the method: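 Fluorescence intensity of capillary-separated, 6-FAM-labelled reporter amplicons gives mRNA induction in HepG2 cells carrying transfected cis-promoter reporter units; cells exposed 24 h, responses fitted up or down from DMSO.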

[18] = ATG_SREBP_CIS: Attagene CIS-FACTORIAL HepG2 Assay for human Sterol Regulatory Element Binding (SREBP) (AID 2282962); conditions: HepG2 Attagene cis-factorial SREBP reporter, mRNA; actives raise or lower the signal
Summary of the method: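 Twenty-four hours after chemical dosing of transfected HepG2 cultures, reporter RNA was converted to cDNA, amplified, end-labelled with 6-FAM and resolved by capillary electrophoresis. Responses were fitted relative to DMSO.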

[19] = ATG_PXRE_CIS: Attagene CIS-FACTORIAL HepG2 Assay for human Pregnane X Receptor Element (PXRE) (AID 2282957); conditions: HepG2 Attagene CIS-FACTORIAL PXRE reporter, mRNA; actives raise or lower the signal
Summary of the method: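 Transfect HepG2 with MRTUs (cis promoter elements); dose chemical, incubate 24 h; isolate RNA, RT with oligo(dT), PCR, 6-FAM label, HpaI cut, CE. Gain/loss fit vs DMSO.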

Measured: AC50

FC1(F)C(F)(F)C(F)(F)C2(F)C(F)(C1(F)F)C(F)(F)C(F)(F)C1(F)C(F)(F)C(F)(F)C(F)(F)C(F)(F)C12F (centres undefined)
not listed: [17] | [18] | [19]
inactive: all other assays above

CC1(C)[C@H]2CC[C@]1(C)[C@H](O)C2
not listed: [3] | [10] | [11] | [19]
inactive: all other assays above

Cc1ccc(O)c(C(C)(C)C)c1
active: [1] 100 µM | [5] 156 µM | [7] 146 µM | [9] 138 µM | [19] 25.1 µM | [11] 162 µM | [13] 80.7 µM | [18] 100 µM
not listed: [2]
inactive: all other assays above

C=COCCOCCOCCOC=C
not listed: [17]
inactive: all other assays above

Cc1cccc(Nc2ccccc2C(=O)O)c1C
active: [7] 76.9 µM | [19] 14.1 µM | [10] 18.2 µM | [16] 19.8 µM
not listed: [17]
inactive: all other assays above

O=C(O)c1cn(C2CC2)c2cc(N3CCNCC3)c(F)cc2c1=O
not listed: [5] | [8] | [17]
inactive: all other assays above

CC1=CCC(O)(C(C)C)CC1 (centres undefined)
not listed: [16] | [17] | [19]
inactive: all other assays above

CN1Cc2c(N)cccc2C(c2ccccc2)C1 (centres undefined)
not listed: [14] | [17] | [19]
inactive: all other assays above

COCCCOc1ccnc(CS(=O)c2nc3ccccc3[nH]2)c1C (centres undefined)
active: [6] 152 µM | [7] 106 µM | [19] 6.74 µM
not listed: [10] | [17]
inactive: all other assays above

CC[C@]12CCCN3CCc4c(n(c5ccccc45)[C@@](O)(C(=O)OC)C1)[C@@H]32
active: [6] 159 µM | [19] 7.96 µM
not listed: [5] | [8] | [10] | [11] | [15] | [17]
inactive: all other assays above

CC(C)C[C@H]1C(=O)N2CCC[C@H]2[C@]2(O)O[C@](NC(=O)[C@@H]3C=C4c5cccc6[nH]c(Br)c(c56)C[C@H]4N(C)C3)(C(C)C)C(=O)N12
inactive: [1] | [4] | [5] | [12] | [18]
active: [2] 3.76 µM | [7] 2.16 µM | [8] 0.744 µM | [9] 4.02 µM | [19] 0.302 µM | [13] 2.91 µM | [15] 3.09 µM | [16] 4.37 µM

CC(O)C(C)O (centres undefined)
not listed: [3]
inactive: all other assays above

NC(N)=NC(=O)c1nc(Cl)c(N)nc1N
active: [2] 157 µM
not listed: [10] | [11] | [17]
inactive: all other assays above

C[C@H]1C[C@@H]2[C@H]([C@@H](O)C[C@@]3(C)[C@H]2CC[C@]3(O)C(=O)CO)[C@@]2(C)C=CC(=O)C=C12
active: [1] 0.151 µM | [3] 131 µM | [19] 62.9 µM
not listed: [5] | [6] | [8] | [11] | [17]
inactive: all other assays above
